Sampled rows, rich in hits. Any-hit rate of the full collection: about 3.3%.
PERK inhibitor = block of dimerizer-induced PERK translation repression, primary screen, PERK inhibitor project, CHO PERK-DD cells, SEAP luminescence, HTS | CHO PERK-DD fusion, SEAP luminescence translation reporter | AID 1416, 2008 | 220,000 compounds, 0.17% hits | inhibition, % at 5.6 µM;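 active = inhibition above the mean inhibition of all tested compounds plus 3 SD, set separately per screening campaign, cut at about 2.9% in these data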;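 also: PERK kinase domain activated by AP20187 dimerizer at 100 nM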
Arbovirus inh = antivirals against arbovirus infection, primary screen, cell-based, full library, 10K replicate subset; arbovirus infection cell-based antiviral screen; inhibition, % at 10 µM; 200,000 compounds, 0.37% hits; in the data active = inhibition above about 30%
WT yeast gro inh = growth inhibition of WT strain, primary screen, mitochondrial fusion inhibitor project, WT and mutant strains, chemical genetic | mitochondrial fusion phenotypic screen | inhibition, % at 10 µM | 190,000 compounds, 2.1% hits | AID 1362, 2008; in the data active = inhibition above about 58%; tested in S. cerevisiae
ROMK mod = ROMK potassium channel modulators, primary screen, cell-based, thallium flux, MLSMR library; B-score at 10 µM; 130,000 compounds, 2% hits; ATP-sensitive inward rectifier potassium channel 1 (Homo sapiens), P48048; Tet-inducible ROMK, thallium flux fluorescence; actives lie on both sides;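 active = signal ratio slope over the read window, or its plate-corrected B-score, at least 3 SD from the plate mean, either direction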;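 also: B-score of the F/F0 ratio slope over 7 to 12 s after thallium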
Target sequence (P48048 whole entry, looked up): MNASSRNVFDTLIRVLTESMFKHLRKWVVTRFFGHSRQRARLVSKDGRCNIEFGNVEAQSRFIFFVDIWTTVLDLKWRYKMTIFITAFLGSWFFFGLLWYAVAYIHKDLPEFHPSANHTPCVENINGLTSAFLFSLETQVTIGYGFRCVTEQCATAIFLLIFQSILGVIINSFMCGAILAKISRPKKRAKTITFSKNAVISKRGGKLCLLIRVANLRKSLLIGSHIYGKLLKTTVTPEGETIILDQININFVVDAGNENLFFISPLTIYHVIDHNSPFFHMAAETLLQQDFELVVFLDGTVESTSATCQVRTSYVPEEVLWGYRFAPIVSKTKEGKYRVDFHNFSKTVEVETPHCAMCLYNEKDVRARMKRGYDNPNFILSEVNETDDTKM
Each line names hits and unclear results; the compound was inactive in the other large screens.

O=C(Nc1ccc(F)cc1)N1CC2CC(C1)c1cccc(=O)n1C2 (stereo not drawn)	WT yeast gro inh 73 (no result: ROMK mod)
CCCCc1nc2ccccc2c(=O)n1-c1ccccc1[N+](=O)[O-]	none (no result: ROMK mod)
CCn1c(O)c(C=Nc2ccc(S(N)(=O)=O)cc2)c(=O)n(CC)c1=S	none
O=C1NC(=O)C(CCc2ccncc2)(Cc2cccc(Cl)c2Cl)C(=O)N1c1ccc(Br)cc1 (stereo not drawn)	WT yeast gro inh 75 (no result: ROMK mod)
O=C1C(=O)c2cccc3cccc1c23	none
CCC(C)NC(=O)CN1C(=O)CN=C(c2ccccc2)c2ccccc21 (stereo not drawn)	PERK inhibitor 3.1
O=C1NC(=O)C(Cc2cccs2)C(=O)N1	none (no result: ROMK mod)
Cc1ccccc1-n1c(-c2ccc([N+](=O)[O-])cc2)nc2ccccc2c1=O	none
COc1ccccc1N1CCN(Cc2cc(C)c(C)cc2O)CC1	Arbovirus inh 32
CCOc1ccc(-n2c(O)c(N=Nc3ccc([N+](=O)[O-])cc3)c(=O)[nH]c2=O)cc1	none
O=c1c2ccccc2[se]n1-c1ccccc1	WT yeast gro inh 97 (no result: ROMK mod)
OCCNc1c2c(nc3ccccc13)CCCC2	WT yeast gro inh 65 (no result: ROMK mod)
Cc1ccc(N2Cc3ccccc3C2=N)cc1[N+](=O)[O-]	none
O=C(c1ccco1)c1cn(Cc2ccc(Cl)cc2)c2ccccc12	WT yeast gro inh 69
COCCOC(=O)C1=C(N)OC(C)=C(C(=O)OC)C12C(=O)Nc1ccccc12 (stereo not drawn)	none
C[N+]1(C)C2CCC1CC(OC(=O)c1ccco1)C2 (stereo not drawn)	PERK inhibitor 3.3 (no result: Arbovirus inh, WT yeast gro inh)
CCCCc1nc2ccccc2c(=O)n1-c1ccc(Cl)cc1[N+](=O)[O-]	WT yeast gro inh 64 (no result: ROMK mod)
CCC(=Nc1ccc(OC)cc1OC)c1c(O)n(C2CCCCC2)c(=O)[nH]c1=O	WT yeast gro inh 68
CC12CN3CC(C)(CN(C1)C31CCOCC1)C2=O	none
CCN(CC)c1ccc(/C=N/c2sc3c(c2C#N)C2CCN3CC2)c(O)c1	none
CCCCC/C=C\C/C=C\C/C=C\C/C=C\CCCC(=O)Nc1ccc(O)cc1	WT yeast gro inh 76 (no result: ROMK mod)
CCC(=O)Nc1ccc(N2CCN(CC)CC2)c(Cl)c1	WT yeast gro inh 70 (no result: ROMK mod)
C/C(=N\N1CCCCC1c1cccnc1)c1c(O)n(C2CCCCC2)c(=S)[nH]c1=O (stereo not drawn)	WT yeast gro inh 74 (no result: ROMK mod)
CCCCCn1c(=O)c(C(=O)Nc2ccccc2S(N)(=O)=O)c(O)c2ccccc21	WT yeast gro inh 77
O=C(NCc1cccnc1)NC1CCCCC1	none
Nc1ccc2c(c1)oc1ccccc12	PERK inhibitor 3.6 (no result: ROMK mod)
NS(=O)(=O)c1ccc(N=Cc2c(O)n(C3CCCCC3)c(=O)n(C3CCCCC3)c2=O)cc1	WT yeast gro inh 96 (no result: ROMK mod)
Fc1ccc2c(c1)nnn2C1CCN(Cc2ccccc2)CC1	none
O=C(Nc1ccccc1)N1CC2CC(C1)c1cccc(=O)n1C2 (stereo not drawn)	none
CCCCn1c(O)c(/C(CC)=N/N2CCCCC2c2cccnc2)c(=O)[nH]c1=S (stereo not drawn)	WT yeast gro inh 59 (no result: ROMK mod)
Cc1oc(-c2ccccc2)nc1CN1C(=O)CN=C(c2ccccc2)c2ccccc21	WT yeast gro inh 58
CNP(=O)(Oc1ccccc1)OC12CC3CC(CC(C3)C1)C2 (stereo not drawn)	none
Cc1ccc2c(c1)C1CN(C)CCC1N2C(=O)c1cn(-c2ccccc2)nc1-c1ccccc1 (stereo not drawn)	WT yeast gro inh 86
O=C1C(=O)c2ccccc2-c2ccccc21	WT yeast gro inh 97 (no result: ROMK mod)
C=C1C[C@]2(O)[C@@]3(C)CCC(=O)C(C)(C)C3=C(O)C(=O)[C@@]2(C)[C@@H]2C(=O)O[C@@](C)(C(=O)OC)C(=O)[C@@]12C	none (no result: ROMK mod)
CCOC(=O)c1c(N)n(Cc2ccc(OC)cc2)c2nc3ccccc3nc12	none
CCCCn1c(=O)c(C(=O)Nc2nnc(C(C)C)s2)c(O)c2ccccc21	WT yeast gro inh 69
Cc1nn(Cc2ccccc2)c(Cl)c1C(=O)NC1CCCc2ccccc21 (stereo not drawn)	Arbovirus inh 30
CC(N)C(=O)c1ccco1 (stereo not drawn)	none
CSc1ncc(Cl)c(C(=O)O)n1 (tested in a mixture with another compound)	none
Cc1ccc(CN2C(=O)CN=C(c3ccccc3)c3ccccc32)cc1	none
COc1cc(NC(=O)CN2C3CCC2CC(O)(c2cccnc2)C3)cc(OC)c1 (stereo not drawn)	none
c1ccc(-c2nc(N3CCOCC3)s[n+]2-c2ccccc2)cc1	none
CCn1c(O)c(C(c2ccccn2)c2c(O)n(CC)c(=S)[nH]c2=O)c(=O)[nH]c1=S	WT yeast gro inh 97 (no result: ROMK mod)
Cc1ccc(OCC(=O)NCCN2CCN(C(=O)COc3ccc(C)cc3)CC2)cc1	none
CSc1ccc(C(=O)C2CCCN(Cc3cc4ccccc4[nH]3)C2)cc1 (stereo not drawn)	WT yeast gro inh 66
CCC(=NCc1cc(OC)cc(OC)c1)c1c(O)[nH]c(=O)[nH]c1=O	none (no result: Arbovirus inh, WT yeast gro inh)
CC[n+]1c(SC)ccc2cc(OC)ccc21	WT yeast gro inh 71 (no result: ROMK mod)
COC(=O)c1c(N)n(Cc2ccc(OC)cc2)c2nc3ccccc3nc12	WT yeast gro inh 71
CC(C)CCNC(=O)CN1C(=O)CN=C(c2ccccc2)c2ccccc21	none (no result: Arbovirus inh, WT yeast gro inh, ROMK mod)
COc1ccc(NP(=O)(Oc2ccc(Cl)cc2)Oc2ccc(Cl)cc2)cc1OC	WT yeast gro inh 65
C=CCN1C(=O)C2(C(C(=O)OCC)=C(N)Oc3ccccc32)c2c1c1ccccc1oc2=O (stereo not drawn)	none (no result: ROMK mod)
CCCC(=O)Nc1ccc(N2CCN(CC)CC2)c(Cl)c1	none
CCCCN1C(=O)NC(=O)C2(Cc3c(nc4c(C)cccn4c3=O)N3CCc4ccccc4C32)C1=O (stereo not drawn)	WT yeast gro inh 72 (no result: ROMK mod)
C[C@H]1CC[C@H]2NCCN[C@H]2C1	PERK inhibitor 3.1 (no result: Arbovirus inh, WT yeast gro inh)
CCCCn1c(=O)c(C(=O)Nc2ccccc2S(N)(=O)=O)c(O)c2ccccc21	WT yeast gro inh 67
COc1cc(/C=C2\C(=O)NC(=O)N(c3ccccc3)C2=O)c([N+](=O)[O-])cc1OC	PERK inhibitor 3.0
COC(=O)C1CN(C#N)N(c2ccc(Cl)cc2)C12c1ccccc1-c1ccccc12 (stereo not drawn)	WT yeast gro inh 74 (no result: ROMK mod)
O=c1[nH]c2ccccc2n1C1CCN(CCCC(c2ccc(F)cc2)c2ccc(F)cc2)CC1	WT yeast gro inh 70 (no result: ROMK mod)
CCCCn1c(=O)c(C(=O)Nc2ccccc2)c(O)c2ccccc21	none
CCCCCCCCCOc1ccc2[nH]cc(CCN)c2c1	WT yeast gro inh 97 (no result: ROMK mod)
COc1ccc(OC)c(NP(=O)(Oc2ccc(Cl)cc2)Oc2ccc(Cl)cc2)c1	none
CCC(=O)c1c(O)n(C2CCCCCC2)c(=O)[nH]c1=O	none (no result: ROMK mod)
O=[N+]([O-])c1ccc(N2CCNCC2)c(Cl)c1	none
COc1ccccc1OCCCn1cc(C(=O)c2ccco2)c2ccccc21	none (no result: ROMK mod)
CCOC(=O)C1SC2(C(F)F)CC1(O)c1c(c(OC)c3occc3c1OC)O2 (stereo not drawn)	WT yeast gro inh 64

Screening data (PubChem BioAssay)
